Our source for the Potency and outcome values is PubChem BioAssay (NCATS).

Assay [1] can be described thus: qHTS to identify inhibitors of the type 1 interferon - major histocompatibility complex class I in skeletal muscle: primary screen against the NCATS Pharmaceutical Collection (AID 1347407). Note: potency is the fitted concentration of half-maximal effect. Summed up: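 Luminescence from HiBiT-tagged endogenous HLA-B*08:01 served as the read-out of IFN-beta-induced MHC class I in CRISPR-engineered C25cl48 myoblasts. Cells received 4 ng/ml IFN-beta plus compound (high final 46 uM, […]) for 24 h.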
A general note: qHTS replaces the single test concentration by a dilution series.

Assay [2] can be described thus: qHTS to identify inhibitors of the type 1 interferon - major histocompatibility complex class I in skeletal muscle: primary screen against the NCATS Mechanism Interrogation Plate v5.0 (MIPE) Libary (AID 1347411). Note: nearly all actives have a fitted effect of over 65% in size. Summed up: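 Cells were genome-edited human myoblasts carrying a HiBit tag on endogenous HLA-B. They were treated with IFN-beta (4.0 ng/ml) and titrated compounds (top 46 uM) for 24 hrs before lytic HiBiT detection.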

In assay [3] the target is Protein phosphatase 1D (Homo sapiens) (UniProt O15297). Kind of assay: RapidFire Mass Spectrometry qHTS Assay for Modulators of WT P53-Induced Phosphatase 1 (WIP1) (AID 1347424).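 Note: amount of dephosphorylated VEPPL-S-QETFS peptide product formed by WIP1; series mostly up to about 63 µM.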 Summed up: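 WIP1 (10 nM final) was preincubated 1 h at room temperature with compounds in Tris-HCl pH 7.5, 30 mM MgCl2, TCEP, EGTA, BSA; 2 uM VEPPL-pS-QETFS phosphopeptide was added for 5 min, quenched with formic acid, and dephosphorylated product quantified by RapidFire MS.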

Assay [4] shares this target. In words: Rhodamine-PBP qHTS Assay for Modulators of WT P53-Induced Phosphatase 1 (WIP1) (AID 1347425). In short, it runs like this: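 The read-out is the change in Rhodamine-PBP fluorescence (f1 - f0, ex 525/em 598 nm) as Pi is released, read each minute for 11 min. Final reaction: 5 nM WIP1, 10 uM phosphopeptide VEPPL-pS-QETFS, 10 uM Rh-PBP, 50 mM Tris-HCl pH 7.5, 30 mM MgCl2. Compound was preincubated with enzyme for 1 hour at room temperature.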

Assay [5] is described as follows: Primary qHTS for inhibitors of La Crosse Virus (LACV) - induced cell death in SH-SY5Y cells (AID 1508616).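 Note: top concentration of the series differs between compounds; higher means more rescue of cells from virus-induced death.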 Summed up: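 Readout was luminescence from ATPLite 1step added after a 6-day LACV infection (0.01 MOI) of SH-SY5Y cells that had received pin-transferred compound 24 hr after seeding.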

Molecules are shown by their SMILES. Records with an inconclusive call do not appear. Calls of active or inactive are those of the source. Calls come from the whole dose curve; as a rule, active = well fitted curve in the direction sought with a large enough effect; inconclusive = small, poorly fitted or top-dose-only effect, or another doubt; inactive = no such curve, though single readings can be large; an effect the other way counts as inactive or inconclusive.

Chain of Protein phosphatase 1D (Homo sapiens) (O15297 whole entry, looked up): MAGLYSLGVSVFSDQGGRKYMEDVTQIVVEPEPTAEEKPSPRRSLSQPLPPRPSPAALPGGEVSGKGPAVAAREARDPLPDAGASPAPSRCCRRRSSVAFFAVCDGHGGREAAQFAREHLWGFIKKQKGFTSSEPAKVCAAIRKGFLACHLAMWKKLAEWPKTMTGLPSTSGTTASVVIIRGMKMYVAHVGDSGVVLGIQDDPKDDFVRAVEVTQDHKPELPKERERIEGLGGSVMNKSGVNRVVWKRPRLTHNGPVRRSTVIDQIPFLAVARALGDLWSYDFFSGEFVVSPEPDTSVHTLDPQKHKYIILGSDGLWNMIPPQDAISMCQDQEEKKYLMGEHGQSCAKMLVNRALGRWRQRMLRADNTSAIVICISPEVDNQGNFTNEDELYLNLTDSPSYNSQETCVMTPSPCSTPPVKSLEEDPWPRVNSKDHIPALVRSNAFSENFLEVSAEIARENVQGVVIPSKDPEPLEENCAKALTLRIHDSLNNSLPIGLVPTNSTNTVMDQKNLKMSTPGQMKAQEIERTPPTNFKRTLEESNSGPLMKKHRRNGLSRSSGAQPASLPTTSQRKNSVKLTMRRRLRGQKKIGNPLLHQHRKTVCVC

For the compound `CC(=O)O[C@]1(C(C)=O)CC[C@H]2[C@@H]3C=C(C)C4=CC(=O)CC[C@]4(C)[C@H]3CC[C@@]21C`, the Potency entry in assay [1], in assay [2] and in assay [3] was “inactive” in each case. The result in assay [4] and in assay [5] was inactive.

Regarding `O=c1[nH]c(=O)n([C@H]2C[C@H](O)[C@@H](CO)O2)cc1F`, the Potency entry in assay [1], in assay [2] and in assay [3] was “inactive” throughout. Further, the compound was classed as inactive in assay [4].

With `C#C[C@]1(O)CC[C@H]2[C@@H]3CCC4=CC(=O)CC[C@@H]4[C@H]3CC[C@@]21CC`, the Potency entry in assay [1], in assay [2] and in assay [3] was “inactive” each time. For the same compound, the compound was called inactive in assay [4] and in assay [5].

Regarding `CN1CCN(CCC(=O)N2c3ccccc3Sc3ccc(C(F)(F)F)cc32)CC1`, the Potency result in assay [1] and in assay [3] was “inactive” each time. Further, the compound was called inactive in assay [4].

Regarding `Cc1ccc2c(Br)cc(Br)c(O)c2n1`, the Potency result in assay [1] and in assay [3] was “inactive” each time.

Consider `C[C@H]1O[C@@H](O[C@H]2CC[C@@]3(C)[C@H](CC[C@@H]4[C@@H]3C[C@@H](O)[C@]3(C)[C@@H](C5=CC(=O)OC5)CC[C@]43O)C2)C[C@H](O)[C@@H]1O[C@H]1C[C@H](O)[C@H](O[C@H]2C[C@H](O)[C@H](O[C@@H]3O[C@H](CO)[C@@H](O)[C@H](O)[C@H]3O)[C@@H](C)O2)[C@@H](C)O1`, for which the Potency in assay [1] was 0.528 µM (active). The Potency entry in assay [3] was “inactive”.

In the case of `CCN(CC)CCNC(=O)COc1ccc(OC)cc1`, the Potency entry in assay [1] and in assay [3] was “inactive” in each case. Moreover, the result in assay [4] and in assay [5] was inactive.

As for `CCCCCCCCNC(C)C(O)c1ccc(SC(C)C)cc1` (centres undefined), the Potency result in assay [1] and in assay [3] was “inactive” throughout. Also, the call in assay [4] and in assay [5] was inactive.

`Cc1ccc(-c2ncc(Cl)cc2-c2ccc(S(C)(=O)=O)cc2)cn1`: the Potency entry in assay [1], in assay [2] and in assay [3] was “inactive” throughout. Moreover, the result in assay [4] and in assay [5] was inactive.

For `CCCCCCCCCCCCCCCC(=O)O`, the Potency entry in assay [1] and in assay [3] was “inactive” throughout. The compound was called inactive in assay [4] and in assay [5].

On to `C[C@@]12C(=O)OC(=O)[C@]1(C)C1CCC2O1`, for which, in assay [1], the Potency was 13.3 µM (active). The Potency result in assay [3] was “inactive”. In assay [4], the outcome was inactive.

With `C#C[C@]1(O)CC[C@H]2[C@@H]3CCc4cc(OC)ccc4[C@H]3CC[C@@]21C`, the Potency entry in assay [1], in assay [2] and in assay [3] was “inactive” each time. Also, the call in assay [4] and in assay [5] was inactive.

Consider `CC(=O)Nc1ccc(OC(=O)c2ccccc2OC(C)=O)cc1`, for which the Potency result in assay [1] and in assay [3] was “inactive” in each case. Moreover, the compound was called inactive in assay [4] and in assay [5].

As to `O=C(c1ccc(F)cc1)C1CCN(CCn2c(=S)[nH]c3ccccc3c2=O)CC1`, the Potency entry in assay [1] and in assay [3] was “inactive” throughout.

For `CC(=O)OC[C@H]1O[C@@H](n2ncc(=O)[nH]c2=O)[C@H](OC(C)=O)[C@@H]1OC(C)=O`, the Potency entry in assay [1] and in assay [3] was “inactive” throughout. The compound was called inactive in assay [4] and in assay [5].

With `C#C[C@]1(O)CC[C@H]2[C@@H]3[C@H](C)CC4=C(CCC(=O)C4)[C@H]3CC[C@@]21C`, the Potency result in assay [1], in assay [2] and in assay [3] was “inactive” throughout. For the same compound, the compound was called inactive in assay [5].

In the case of `Clc1cccc(C(c2ccc3nc[nH]c3c2)n2ccnc2)c1` (centres undefined), the Potency entry in assay [1], in assay [2] and in assay [3] was “inactive” in each case. Besides, the compound was classed as inactive in assay [4] and in assay [5].

On to `O=C(O)Cc1csc(-c2ccc(Cl)cc2)n1`, for which the Potency entry in assay [1] and in assay [3] was “inactive” throughout. For the same compound, the outcome in assay [4] and in assay [5] was inactive.
